# PLK1 PBD block: qHTS for Inhibitors of PLK1-PDB (polo-like kinase 1 - polo-box domain): Primary Screen. 360,000 tested, 2.8% active. Potency, µM, without a hit: max response, negative = inhibition, usual class: inhibitors. Plk1 PBD binding of FITC phosphopeptide, fluorescence polarization; further: series mostly up to about 57 µM; on the % scale 0 is the no-effect control and ±100 the full control effect; nearly all actives have a fitted effect of over 65% in size
# G9a inh: qHTS Assay for Inhibitors of Histone Lysine Methyltransferase G9a | 350,000 tested, 8.8% active | Potency, µM (titrated, usually from 102 µM), for inactives: at the highest dose activity, negative = inhibition, usual class: inhibitors | AID 504332, 2011 | G9a H3K9 monomethylation, AlphaScreen, 2 h; further: on the % scale 0 is the no-effect control and ±100 the full control effect; nearly all actives have a fitted effect of over 75% in size
# Target sequence (Q96KQ7 913-1193 limits assumed): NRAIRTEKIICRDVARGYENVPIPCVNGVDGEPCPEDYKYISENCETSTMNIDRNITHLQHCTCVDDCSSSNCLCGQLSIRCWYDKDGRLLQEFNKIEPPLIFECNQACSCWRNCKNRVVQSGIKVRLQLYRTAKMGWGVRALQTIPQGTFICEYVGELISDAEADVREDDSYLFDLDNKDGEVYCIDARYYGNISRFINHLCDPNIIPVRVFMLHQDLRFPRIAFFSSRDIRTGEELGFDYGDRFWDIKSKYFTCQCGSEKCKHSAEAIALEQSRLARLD
#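 Enzyme 20 nM + cpd, 15 min RT; add b-H3K9 pep 500 nM / SAM 20 uM; 2 h RT; anti-H3K9me1 Ab 0.5 ug/mL + SA donor / anti-rabbit acceptor beads 20 ug/mL each, 10 min; AlphaScreen read.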
# Sfp inh: qHTS Assay for Inhibitors of Bacillus subtilis Sfp phosphopantetheinyl transferase (PPTase); Biochemical Sfp PPTase activity, qHTS; Potency, µM, for the others: largest response in the series, negative = inhibition, most hits filed as inhibitors; 310,000 tested, 3.5% active; AID 1490, 2009;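 further: the enzyme is Sfp with the accession as filed and its product quenches rhodamine fluorescence; 0% = enzyme reaction without inhibitor and -100% = no enzyme wells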
#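 Compounds were incubated with enzyme (final 15 nM) for 15 min at room temperature before substrate addition started the reaction. Fluorescence at 525 nm excitation, 598 nm emission was recorded immediately and after 30 minutes.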
# HP1b binding inh: HTS for Inhibitors of HP1-beta Chromodomain Interactions with Methylated Histone Tails. Chromobox protein homolog 1 (Homo sapiens), P83916. 390,000 tested, 0.56% active. Potency, µM (series often up to 114 µM), for inactives: at the highest dose activity change, negative = inhibition, actives largely listed as inhibitors. AlphaScreen HP1-beta / biotin-H3K9me3 peptide binding; further: nearly all actives have a fitted effect of over 70% in size
# Target sequence (P83916 whole entry, looked up): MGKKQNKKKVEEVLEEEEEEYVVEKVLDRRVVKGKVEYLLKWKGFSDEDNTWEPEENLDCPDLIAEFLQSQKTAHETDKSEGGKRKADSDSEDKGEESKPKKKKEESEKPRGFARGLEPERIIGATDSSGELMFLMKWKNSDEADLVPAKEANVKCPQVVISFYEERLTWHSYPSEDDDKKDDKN
#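 AlphaScreen: HP1-beta (50 nM) preformed 30 min with biotin-H3(1-18)K9me3 peptide (50 nM) in PBS pH 7.4, 0.01% Tween-20. Compound added for 30 min at RT, then streptavidin donor/nickel chelate acceptor beads (10 ug/mL) for 30 min.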
# JMJD2A Tudor: qHTS Assay for Inhibitors of JMJD2A-Tudor Domain. AID 504339, 2011. Potency, µM (highest dose often 114 µM), for inactives: at the highest dose activity change, negative = inhibition, actives largely listed as inhibitors. AlphaScreen JMJD2A-Tudor / H3K4me3 peptide binding. 390,000 tested, 4.4% active. Lysine-specific demethylase 4A (Homo sapiens), O75164; further: on the % scale 0 is the no-effect control and ±100 the full control effect; nearly all actives have a fitted effect of over 50% in size
# BAZ2B inh: qHTS Assay for Inhibitors of BAZ2B. Bromodomain adjacent to zinc finger domain protein 2B (Homo sapiens), Q9UIF8. AlphaScreen BAZ2B-H3K14Ac peptide displacement. Potency, µM (highest dose often 114 µM), inactives show top-dose activity change, negative = inhibition, most hits filed as inhibitors. 360,000 tested, 4.4% active. AID 504333, 2011; further: on the % scale 0 is the no-effect control and ±100 the full control effect; nearly all actives have a fitted effect of over 60% in size
#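 BAZ2B 50 nM plus b-H3(5-23)K14Ac 50 nM, PBS pH 7.4/0.01% Tween-20, 30 min RT; compound added (max 110 uM), 30 min RT; streptavidin donor/Ni-chelate acceptor beads 10 ug/mL final, 20 min dark; AlphaScreen read.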
# * hit, by the source's call; ? = inconclusive; / = not tested or not shown; [ ] = dose if it differs, or a comment. In the library only some 12% were active in any assay of this set; here they are far more common. The call rests on the fitted dose curve; in most records, active means well fitted curve in the direction sought with a large enough effect; inconclusive means small, poorly fitted or top-dose-only effect, or another doubt; inactive means no such curve, though single readings can be large; an effect the other way counts as inactive or inconclusive. Potency means the concentration at half of the fitted maximal effect.
SMILES,PLK1 PBD block,G9a inh,Sfp inh,HP1b binding inh,JMJD2A Tudor,BAZ2B inh
Cn1cccc1C(=O)N1CCC2(CC1)CCN(c1ccccn1)CC2,/,-2.2%[12.7 µM],1.9%,/,/,/
COc1ccc(CCNC(=O)Cn2c(=O)n(-c3ccc(OC)c(OC)c3)c(=O)c3ccccc32)cc1OC,/,-0.3%[59 µM],/,17.9%,-7.5%,-6.3%
CCN(C(=O)CSc1nc2ccccc2c(=O)n1CCOC)C1CCS(=O)(=O)C1 (stereo unspecified),-14.9%,9.6%,10.9%,13.2%,-4.1%,-3.7%
N#CC1=C2SCN(Cc3ccco3)CN2C(=O)CC1c1cccc2ccccc12 (stereo unspecified),23.8µM*,0.891µM*,1.41µM*,?,56.2µM*,?
CNC(=S)N/N=C/c1ccc(-c2ccc(Cl)c([N+](=O)[O-])c2)o1,-21.4%,/,-13.8%,10.2%,-25.4%,79.4µM*
NC(CSSCC(N)C(=O)O)C(=O)O (stereo unspecified),/,25.7%[59 µM],7.3%,/,/,/
CC(=O)NCCc1nc2cc(NC(=O)COc3cccc(C)c3)ccc2n1C,-8.6%,7.6%,5.7%,21.0%,-2.1%,-9.8%
CN(C#N)c1nc(Cl)nc(Nc2cccc(Cl)c2)n1,-6.7%,-16.4%,-0.1%,27.9%,-10.1%,3.6%
CN(C)c1cc(-c2ccc(Cl)cc2)oc(=O)c1Cl,-1.9%,-11.1%,10.0%,18.0%,-14.8%,-13.9%
CNC(=S)N1C2CCCC1CC(NC(=O)c1ccc(C)cc1)C2 (stereo unspecified),-7.2%,/,/,41.9%,-3.7%,/
COc1ccccc1N1CCN(C2CCCN(C(=O)CCC(C)=O)C2)CC1 (stereo unspecified),0.4%,52.3%,7.7%,37.0%,4.5%,-2.5%
COc1cc(/C=C2/SC(=S)NC2=O)ccc1OS(=O)(=O)c1ccc(C)cc1,9.47µM*,20µM*,25.1µM*,?,56.2µM*,50.1µM*
COC(=O)[C@]1(C)N[C@H](CN(C)S(=O)(=O)c2ccc(C(C)(C)C)cc2)[C@@H]2C(=O)N(C)C(=O)[C@@H]21,-4.1%,/,/,55.0%,-12.9%,/
CCOc1ccc(/C=C2/SC(=S)N(n3c(C)ccc3C)C2=O)cc1,-6.0%,10µM*,0.5%,14.1µM*,22.4µM*,11.2µM*
COc1ccc(-c2cc3nc(C4CCN(C(=O)OC(C)(C)C)CC4)c(C(=O)Nc4cc(Cl)cc(Cl)c4)cn3n2)cc1,/,-1.0%[59 µM],/,35.4%,-22.5%,-0.7%
COCCNc1nnc(SCC(=O)NNC(=O)c2ccccc2)s1,26.7µM*,?,-15.7%,?,-18.5%,-14.6%
CCN(CC)CCNS(=O)(=O)c1ccc(OC)c(Br)c1,-6.3%,3.98µM*,6.8%,28.1%,56.2µM*,8.0%
COc1ccccc1C(=O)NC(=S)Nc1cc(C(=O)O)ccc1C,?,44.7µM*,-28.4%,-1.9%,-3.5%,0.8%
CNC(=S)N(Cc1ccc(OC)cc1)C1CC(=O)N(c2ccc(C(=O)OC)cc2)C1=O (stereo unspecified),/,39.8µM*,-13.8%,/,/,11.7%
COCCN1C(=O)N[C@@H](CCc2ccccc2)C(C(C)=O)=C1C,-8.1%,10.9%,?,26.6%,-13.7%,12.9%
COc1cc(C(=O)NCc2ccc3[nH]c(C)cc3c2)cc(OC)c1OC,4.1%,?,10.4%,29.0%,-8.7%,-37.2%
Cc1ccc2nc(-c3ccc(F)cc3)c(CC3CCCCC3)n2c1,-12.0%,/,/,/,/,/
c1ccc(CN(Cc2ccco2)C(c2ccncc2)c2nnnn2C2CCCC2)cc1 (stereo unspecified),?,20µM*,-27.2%,-3.2%,?,?
O=S(=O)(Nc1ccc2c(c1)OCCO2)c1cccc(F)c1,4.9%,-5.1%[59 µM],13.7%,31.6%,-7.0%,-3.4%
CCOC(=O)C1CCN(Cc2ccc(C(=O)OC)cc2)CC1,-4.3%,?,-11.3%,-25.9%,5.62µM*,50.1µM*
SMILES,PLK1 PBD block,G9a inh,Sfp inh,HP1b binding inh,JMJD2A Tudor,BAZ2B inh
CCOC(=O)c1ccccc1NC1(c2ccc(OC)cc2)C(=O)c2ccccc2C1=O,/,?,/,-8.0%,-34.0%,-27.5%[57.1 µM]
CC(=O)N/N=C/c1cc(C(C)(C)C)cc(/C=N/NC(C)=O)c1O,21.2µM*,39.5%[12.7 µM],13.9%,34.8%,-29.9%,-18.9%
CCn1c(C)cc(/C=C2\NC(=O)N(CC(=O)Nc3cccc(C)c3)C2=O)c1C,-10.6%,?,-5.5%,11.5%,-18.7%,?
Cc1nc2ccccc2c(=O)n1NC(=O)COc1ccccc1,-4.1%,-42.7%[12.7 µM],2.3%,3.7%,-17.2%,-21.7%
CC(=O)Nc1ccc(C2Sc3ccccc3NC3=C2C(=O)c2ccccc23)cc1 (stereo unspecified),/,17.8µM*,/,?,12.6µM*,/
Cc1ccc(CNC(=O)c2sc3nc4n(c(=O)c3c2C)CCCCC4)cc1,/,?,/,48.3%,-13.8%,-33.4%
Brc1ccc(-c2csc(/N=C/N3CCCC3)n2)cc1,-1.2%,?,-23.8%,10.3%,-31.3%,-34.3%
Cc1cc(C)nc(Sc2ccc(C=O)cc2[N+](=O)[O-])n1,-7.4%,?,10.7%,28.1%,-15.3%,-21.3%
CC(=O)Nc1ccc(S(=O)(=O)NCC2CCC(C(=O)NCCc3ccc(C)cc3)CC2)cc1 (stereo unspecified),/,0.1%[59 µM],/,32.0%,-14.7%,13.7%
CCOC(=O)N1CCN(C(=O)CCn2c(=S)[nH]c3ccsc3c2=O)CC1,-7.1%,44.7µM*,56.2µM*,26.0%,?,?
CN(C)c1ccc(CNCCC(Cc2ccccc2)c2ccco2)cc1 (stereo unspecified),0.1%,22.4µM*,44.7µM*,?,20µM*,22.4µM*
Cc1ccc(CC(Cc2nc3ccccc3[nH]2)c2nc3ccccc3[nH]2)cc1 (stereo unspecified),/,/,20.0%,/,/,/
Cc1ccc(/C=C2\S/C(=N/S(=O)(=O)c3cccs3)NC2=O)cc1,18.9µM*,-8.5%[59 µM],?,6.6%,-12.9%,-25.8%
COc1cc(-c2[nH]nc3c2C(c2ccco2)C(C#N)=C(N)O3)cc(OC)c1OC (stereo unspecified),29.9µM*,-18.9%[59 µM],6.3%,-6.7%,?,-36.7%
